Laboratory results: PubChem BioAssay AID463082 (The Scripps Research Institute Molecular Screening Center, 2010)
About 4,900 (1.5%) of roughly 330,000 compounds were called active. The sample holds actives, similar compounds and a random draw of the others, so the mix is not that of the screen. Unmarked numbers belong to inactive results.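 How the source made its calls: active means inhibition above the mean inhibition across the screen plus 3 SD (cut at about 25% in these data); inactive means the rest.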

target: Platelet-activating factor acetylhydrolase (Homo sapiens) (UniProt Q13093); test: inhibition of plasma PAF acetylhydrolase – biochemical, fluorescence polarization, human, primary screen (AID 463082); conditions: recombinant pPAFAH, FP-rhodamine probe fluorescence polarization; at 3.39 µM; active compounds read high;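 further: inhibitors block binding of the rhodamine activity-based probe so polarization drops; 0% = enzyme with DMSO and 100% = wells lacking pPAFAH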
Sequence (Q13093 whole entry, looked up): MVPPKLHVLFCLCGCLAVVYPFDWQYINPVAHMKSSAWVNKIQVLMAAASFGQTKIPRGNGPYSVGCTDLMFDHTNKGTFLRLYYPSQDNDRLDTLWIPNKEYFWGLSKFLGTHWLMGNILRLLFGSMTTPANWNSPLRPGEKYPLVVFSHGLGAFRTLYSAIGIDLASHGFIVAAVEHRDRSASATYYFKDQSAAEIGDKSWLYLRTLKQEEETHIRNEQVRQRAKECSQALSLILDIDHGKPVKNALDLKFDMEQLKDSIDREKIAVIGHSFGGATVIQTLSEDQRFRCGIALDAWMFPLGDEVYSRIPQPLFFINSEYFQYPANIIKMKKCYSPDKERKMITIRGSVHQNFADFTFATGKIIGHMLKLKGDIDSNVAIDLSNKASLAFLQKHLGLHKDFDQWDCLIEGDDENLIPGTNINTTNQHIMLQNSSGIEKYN

Row | SMILES | inhibition
1 | O=[N+]([O-])c1cc(Cl)cc(/C=N/NC(=S)Nc2cc(S(=O)(=O)N3CCOCC3)ccc2Cl)c1O | 36.5% (active)
2 | COc1ccccc1C(=O)NCC(=O)NCCSc1ccc(Br)cc1 | 28.6% (active)
3 | COc1ccc(OC)c(NC(=O)C2CCCN2S(=O)(=O)c2cccc3nsnc23)c1 (centres undefined) | 1.9%
4 | COc1cccc(CNC(=O)c2nnn(CC(=O)Nc3cc(Cl)ccc3C)c2N)c1 | -8.08%
5 | CCC(=O)Nc1sc(C(=O)Nc2ccccc2)c(C)c1C(=O)OC | 50.5% (active)
6 | CC(NC(=S)NC1CCCCC1)C(c1ccccc1)N1CCOCC1 (centres undefined) | 2.17%
7 | Cc1nc(CNS(=O)(=O)c2cc([N+](=O)[O-])ccc2C)cs1 | 1.89%
8 | COc1cc(NS(=O)(=O)c2ccc(NC(C)=O)cc2)cc(OC)c1 | 2.89%
9 | N#Cc1c(N2CCCCC2)nc(N)c2c(N)nc(SCC(=O)O)cc12 | 27.8% (active)
10 | Cc1ccc(C)c(NC(=O)CCC(=O)NNC(=O)c2cccs2)c1 | 4.49%
11 | COc1ccc(/C=C2/S/C(=N/N=C3\CC4CCC3(C)C4(C)C)NC2=O)cc1 (centres undefined) | 5.69%
12 | Cc1ccc(C2SCC(=O)N2c2ccccc2)cc1 (centres undefined) | 2.44%
13 | C=CCN(N=Nc1cccc([N+](=O)[O-])c1)c1cccc([N+](=O)[O-])c1 | 9.93%
14 | Cc1nn(CC(=O)N/N=C/c2ccc(F)cc2)c(C)c1[N+](=O)[O-] | -6.43%
15 | CC(C)C(=O)Nc1oc(-c2ccccc2)cc1C#N | -0.35%
16 | COc1cccc(N2CC(NS(=O)(=O)c3ccc(Cl)cc3)CC2=O)c1 (centres undefined) | 9.38%
17 | CC(=O)N1c2ccc(S(=O)(=O)NCCC(=O)N(C)C3CCCCC3)cc2CC1C (centres undefined) | 1.62%
18 | C/C(=N\Nc1cccc(C(=O)O)c1)c1ccc2c(c1)Nc1ccccc1S2 | 32.8% (active)
19 | O=C1N[C@H](Cc2c[nH]c3ccccc23)COC(=O)[C@H](Cc2ccc(F)cc2)C/C=C\C[C@H]1CC(=O)N(CCO)Cc1ccccc1 | 21.3%
20 | O=C(NC1CCCC1)c1cc(-c2ccccc2)on1 | 8.25%
21 | O=C(Nc1ccc(Cl)cc1)C1c2cccc[n+]2CC(=O)N1Cc1ccc2c(c1)OCO2 (centres undefined) | 25.9% (active)
22 | Cc1cccc(C(=O)O)c1[N+](=O)[O-] | 1.3%
23 | COC(=O)N/N=C/c1cn(CCCOc2ccc(C)cc2)c2ccccc12 | 19.2%

Row | SMILES | inhibition
24 | CC(C)n1c(=S)[nH]c2cc(C(F)(F)F)ccc21 | 3.35%
25 | Cc1cc(=O)n2nc(N3CCCC(C(=O)NCc4cccc(Cl)c4)C3)sc2n1 (centres undefined) | 1.7%
26 | C/C(=N/N1CCN(Cc2cccc3ccccc23)CC1)c1cccnc1 | -3.57%
27 | Nc1nc(Br)c2ccccc2c1-c1ccc(F)cc1 | 29.3% (active)
28 | Cc1ccc(NC(=O)Cc2nc(COC(=O)C(C)NS(=O)(=O)c3ccc(C)cc3)cs2)cc1 (centres undefined) | 32.8% (active)
29 | Cc1ccc(S(=O)(=O)Oc2ccc(/C=N/NC(=O)c3c(Cl)cnn3C)cc2)cc1 | 4.46%
30 | CC[C@]12c3[nH]c4cc(CCC(=O)N(C)C)ccc4c3CCN1C(=O)[C@@H](CC(=O)NCC13CC4CC(CC(C4)C1)C3)C[C@@H]2C(=O)N1CCN(C(=O)C2CC2)CC1 | 1.87%
31 | CC(=O)c1ccc(NC(=O)CCc2nnc3ccc(NCc4ccco4)nn23)cc1 | -0.96%
32 | CC(C)C(C)(C#N)NC(=O)CSc1nc2scc(-c3ccccc3)c2c(=O)[nH]1 (centres undefined) | 11.1%
33 | O=C(CSc1ccc(-c2ccc(Br)cc2)nn1)NCC1CCCO1 (centres undefined) | 3.46%
34 | CN(CC(=O)Nc1ccc(OC(F)F)cc1)S(=O)(=O)/C=C/c1ccccc1 | 5.82%
35 | Cc1ccc(NC(=O)c2c(NC(=O)CCC(=O)O)sc3c2CCCCC3)cc1 | 24.6% (active)
36 | Cc1cc(=O)[nH]c(SCc2ccc(Cl)cc2)n1 | -2.26%
37 | CCCn1c(N)c(C(=O)CSc2nnc(-c3cccnc3)n2-c2ccc(C)cc2C)c(=O)[nH]c1=O | 4.8%
38 | COCCn1c(=O)[nH]c(=O)c2cc(C(=O)c3cc(OC)ccc3O)cnc21 | -1.8%
39 | Cc1cccc(CCNS(=O)(=O)c2ccc3c(c2)NC(=O)CO3)c1 | 9.07%
40 | Cn1c(CCC(=O)OCC(=O)NCc2ccccc2Cl)nc(=O)c2ccccc21 | 1.56%
41 | CS/C(=C\C(=O)c1ccco1)Nc1ccccc1Cl | 3.63%
42 | CC(C)(C)NC(=O)NC(=O)COC(=O)C1(C)CC1(Cl)Cl (centres undefined) | 4.74%
43 | Cc1nnc(SCC(=O)Nc2cccc(N)c2)n1-c1ccccc1 | 6.08%
44 | N#CC1=C(N)N(c2ccc(F)cc2)C(=O)C1 | -0.02%
45 | CCOc1cc(C(=O)N2CCc3cc(OC)c(OC)cc3C2)ccc1OC(F)F | 11%
46 | Cc1cc(C(=O)CSc2nc(N)cc(=O)[nH]2)c(C)n1-c1cccc(F)c1 | 56.4% (active)

Row | SMILES | inhibition
47 | COc1ccc(C)cc1-n1nnnc1SCc1nc2ccccc2c(=O)[nH]1 | -13.6%
48 | COc1ccccc1-n1cn[nH]c1=S | 6.13%
49 | COc1ccc(/C=C2\SC(=S)N(CCC(=O)Nc3cccc(C(=O)O)c3)C2=O)cc1OC | -14.2%
50 | COc1ccc(C)cc1NC(=O)CSc1nnc(CC(=O)Nc2ccccc2F)n1C | 4.03%
51 | CC(C)(C)NC(=O)C(c1ccc(Cl)cc1)N(CCO)C(=O)c1snc(C(N)=O)c1N (centres undefined) | -1.41%
52 | Cc1ccc(C)c(S(=O)(=O)Nc2cc(C)on2)c1 | -1.93%
53 | COc1ccccc1NC(=O)Nc1nnc(Cc2ccc(F)cc2)s1 | 1.88%
54 | COc1ccc(-n2c(SCC(=O)OC(C)C)nnc2-c2ccccn2)cc1 | 6.1%
55 | COc1ccc(C(=O)/C=C/c2ccc(OC3CSC3)cc2)cc1 | 1.34%
56 | COC(=O)c1cc(S(=O)(=O)Nc2ccc(C)c(F)c2)c[nH]1 | 37.4% (active)
57 | CCOc1ccc(N(C)S(=O)(=O)c2cnc[nH]2)cc1 | 4.67%
58 | CCOC(=O)c1c(C)oc2cc(Br)c(OCC(N)=O)cc12 | -0.28%
59 | O=C(CNC(=O)c1ccccc1Br)NCCSc1ccc(Br)cc1 | 6.87%
60 | Cc1ccnc2nc(C(=O)Nc3nnc(-c4ccccc4)o3)nn12 | 8.88%
61 | COC(=O)c1onc(-c2c(OC)cc(OC)cc2OC)c1C(=O)OC | -0.73%
62 | C=CCOc1ccc(/C=C2\SC(=S)N(CCC(=O)O)C2=O)cc1 | 10.2%
63 | O=C(O)c1cc2c(cc1NC(=O)c1c(F)cccc1Cl)OCCCO2 | -0.94%
64 | COc1ccc(Cn2nnc3c(=O)[nH]c(C4CCN(C(=O)c5ccccc5Cl)CC4)nc32)cc1 | 9.22%
65 | Cc1ccc(-c2noc(CSc3nnc(-c4ccncc4)n3-c3ccc(F)cc3)n2)cc1 | 61.4% (active)
66 | COc1cc(C2CC(=O)N3CN(Cc4ccccc4)CSC3=C2C#N)ccc1OCc1ccccc1 (centres undefined) | 35.3% (active)
67 | CCOCCCNC(=O)C(=O)NCCCOCC | 7.96%
68 | CC(=O)N(C)c1ccc(NC(=O)C(F)(F)F)cc1 | -4.77%
69 | O=C(COc1ccc(NC(=O)c2ccccc2[N+](=O)[O-])cc1)c1ccc(F)cc1 | 0.54%

Row | SMILES | inhibition
70 | O=C1CCC([N+](=O)[O-])C(c2ccccc2Br)N1 (centres undefined) | 2.25%
71 | CCCCOc1ccc(N(CC(=O)NCC2CCCO2)C(=O)CCC(=O)Nc2cc(C)ccn2)cc1 (centres undefined) | 10.7%
72 | Cc1ccc(/C=N/NC(=O)c2cc3ccccc3cc2O)o1 | 57.2% (active)
73 | CSc1ccc(CNC(=O)c2ccc(NC(=O)C3=CSCCO3)cc2)cc1 | -5.55%
74 | CC(C)NS(=O)(=O)c1ccc(OCC(=O)NC2CCCCCC2)cc1 | 6.56%
75 | C=CCN(Cc1nc(-c2cc(OC)c3c(c2)OCO3)oc1C)C1CCS(=O)(=O)C1 (centres undefined) | 30.4% (active)
76 | COc1ccccc1C(=O)N(Cc1ccc(C)o1)C1CCS(=O)(=O)C1 (centres undefined) | 0.97%
77 | Cc1cc(C)cc(OCC(=O)Nc2ccc(N3CCOCC3)cc2N2CCOCC2)c1 | 4.92%
78 | COC(=O)[C@]1(C)CCC[C@@]2(C)C3CC[C@]4(OC(C)=O)C[C@@]3(CCC21)CC4=NO (some centres undefined) | -4.31%
79 | CC(C)C(C)(C#N)NC(=O)CSc1nncn1-c1ccccc1 (centres undefined) | 3.15%
80 | Cc1nn(C(C)CC(=O)O)c(C)c1C (centres undefined) | 1.08%
81 | COc1ccccc1N1CC(O)=C(c2nc3ccccc3s2)C1=N | 32.9% (active)
82 | O=C(Nc1ccc(-c2csc(Nc3cccc(C(F)(F)F)c3)n2)cc1)c1cccc(C(F)(F)F)c1 | 28.4% (active)
83 | CCOc1ccc(S(=O)(=O)NCCC(=O)NCC2CCCO2)cc1 (centres undefined) | -0.87%
84 | COc1ccccc1C(=O)Nc1ccnn1C1CCN(C(=O)C(C)(C)C)CC1 | -0.55%
85 | COc1ccccc1OCCNC(=O)C(CCSC)NC(=O)COc1ccccc1 (centres undefined) | 1.04%
86 | COCC(C)NC(=O)c1ccc(Cl)c(Cl)c1 (centres undefined) | 4.84%
87 | O=C(N/N=C\c1cccnc1)c1cc(-c2ccccc2)nc2c(Cl)cccc12 | -1.21%
88 | COc1ccccc1N(CC(=O)Nc1ccc(C)cc1Cl)S(=O)(=O)c1cccs1 | 6.13%
89 | CC(C)C(O)C1CCN(Cc2nc(Cc3ccccc3Cl)no2)CC1 (centres undefined) | 1.22%
